Laboratory results taken from PubChem BioAssay AID602127 (Broad Institute, 2011).
Measured potencies and affinities stand elsewhere.

target: Cyclin-dependent kinase 2 (Homo sapiens) (UniProt P24941); assay: inhibition of human CDK2/cyclin A – biochemical, cherry-picked samples, selectivity assay for Dyrk1A inhibitor project, dose response (AID 602127); details: ADP-Glo luminescence, 60 min; series mostly up to 10 µM; activity change, negative = inhibition: at the top concentration

Activity change, negative = inhibition, inactive:
Cc1nc(CNc2ncnc3ccc(-c4ccc5c(c4)OCO5)cc23)cs1 1.07%
COc1ccc(-c2nccc(NCc3ccc(C)cc3)n2)cc1 -10.5%
CCN(Cc1cccs1)c1ncnc2ccc(-c3ccc4c(c3)OCO4)cc12 -3.99%
O=[N+]([O-])c1cc(Nc2nccc(-c3ccc4c(c3)OCO4)n2)cc(C(F)(F)F)c1 -0.986%
c1csc(CNc2ncnc3ccc(-c4ccoc4)cc23)c1 -17.2%
Cc1ccsc1CN(C)c1ncnc2ccc(-c3ccc(CO)o3)cc12 -20.1%
COc1cc(C(=O)Nc2cccc(-c3nncn3C)c2)cc(OC)c1OC -1.46%
CCOC(=O)c1ccc(-c2ccc3ncnc(N(C)Cc4sccc4C)c3c2)o1 -1.21%
N#CCSc1nc(Nc2ccc3c(c2)OCO3)c2ccccc2n1 -21.3%
CC(=O)Nc1cccc(NC(=O)c2cc3ccccc3o2)c1 -13.7%
c1csc(CCNc2ncnc3ccc(-c4ccc5c(c4)OCO5)cc23)c1 -13.2%
Clc1ccc(CNc2ncncc2-c2ccc3c(c2)OCO3)cc1 -1.46%
CN(Cc1cccs1)c1ncnc2ccc(-c3ccc4c(c3)OCO4)cc12 -1.32%
c1coc(CCNc2ncnc3ccc(-c4ccc5c(c4)OCO5)cc23)c1 2.36%
CCOC(=O)c1ccc2ncc(C(=O)OCC)c(Nc3ccc(N4CCOCC4)cc3)c2c1 -17.7%
Cc1noc(NS(=O)(=O)c2ccc(NC(=O)c3oc4ccc(F)cc4c3C)cc2)c1C -7.63%
Cc1noc(CN(C)c2ncnc3ccc(-c4ccc5c(c4)OCO5)cc23)n1 -6.39%
CC1Cc2ccccc2N1c1ncnc2nc[nH]c12 (stereo not drawn) -5.61%
